Inhibition data for 41 compounds are collected here from PubChem BioAssay AID1259417 (TB Discovery Research, Infectious Disease Research Institute, 2018).

The assay is described as follows: M. tuberculosis growth inhibition, HTS (AID 1259417).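 Also: bacteria grown with compound for 5 days at 37 °C.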 The note with it: stronger effect = higher value, concentration not given here.
[1] abbreviates: M. tuberculosis DsRed fluorescence growth inhibition.
The mark [2] stands for this setting: M. tuberculosis growth inhibition.

The structures appear in SMILES notation. In all, about 1,100 compounds went through this assay and about 760 (69%) were called active. No rule for the calls is given here. The set was probably picked from earlier hits. Some of the results follow.

One may read the inhibition as the change of the read-out against control, counted positive when it falls. As for `O=C(CSc1ccc(Cl)cc1)Nc1ccc(Br)cn1`, the inhibition was 2.64% (active) under setting [1] and 38% under setting [2].
The matching figures for `CN(C)c1ccc(Nc2nc(-c3ccc(O)cc3O)cs2)cc1`: 36% (active) and 10.8%.
Taken in the same sequence, the figures for `COc1ccc(OC(C)C(=O)Nc2ccc(Cl)cc2C)cc1` (configuration not stated) were 1.5% (inactive) and -1.86%.
As to `O=C(Nc1nnc(-c2cc(Cl)ccc2Cl)o1)c1ccc(Cl)s1`, the inhibition under setting [1] is -4.8% (inactive) and the inhibition under setting [2] is -10.4%.
Taken in the same sequence, the figures for `O=C1c2cccc3cccc(c23)C(=O)N1CCN1CCN(CC(O)COc2ccccc2Cl)CC1` (configuration not stated) were -4.11% (inactive) and -8.38%.
Take `Cc1ccc2sc(NNC(=O)C3COc4ccccc4O3)nc2c1C` (configuration not stated): the inhibition under setting [1] is -2.21% (inactive) and the inhibition under setting [2] is -8.62%.
The matching figures for `O=C(c1cccs1)N(CCCn1ccnc1)c1nc2c(F)cc(F)cc2s1`: 73.3% (active) and 81.6%.
`Cc1nc2ccc(C(=O)OCc3cccc(F)c3)cc2nc1C`: the inhibition by setting is: under setting [1], 19.1% (active); under setting [2], 60.3%.
The matching figures for `Oc1ccc(Br)cc1-c1nc(-c2cccs2)c(-c2cccs2)[nH]1`: 1.19% (inactive) and -11.5%.
For `COc1ccccc1-c1c(C)oc2cc(OCC(=O)OCc3ccccc3)ccc2c1=O`, the inhibition is, setting by setting: under setting [1], 28.7% (active); under setting [2], 62.9%.
The matching figures for `C=CCOC(=O)COc1ccc2cc(-c3ccccc3)c(=O)oc2c1`: 93.1% (active) and 97%.
In the case of `CCOC(=O)COc1ccc2c(=O)c(-c3ccccc3OC)coc2c1`, the inhibition runs as follows: under setting [1], 10.9% (inactive); under setting [2], 27%.
Consider `Clc1ccc(OCc2ccccc2Cl)c(CNC2CCCCC2)c1`, for which the inhibition was 99.2% (active) under setting [1] and 99.3% under setting [2].
Taken in the same sequence, the figures for `CCOC(=O)CSc1cc(C)nc2ccc(C)cc12` were 96.8% (active) and 99.3%.
Taken in the same sequence, the figures for `CC(C)(C)C(=O)Nc1nnc(-c2ccc(Br)cc2)o1` were 90.8% (active) and 84.1%.
For the compound `CC(C)(C)c1ccc(C(=O)Nc2nnc(-c3cccnc3)o2)cc1`, the inhibition under setting [1] was 83.8% (active) and the inhibition under setting [2] was found to be 89.3%.
With `Cc1cc(NS(=O)(=O)c2ccc(NC(=O)c3ccc(C(C)(C)C)cc3)cc2)no1`, the inhibition is, setting by setting: under setting [1], 19.1% (inactive); under setting [2], 12.2%.
Taken in the same sequence, the figures for `Cc1ccccc1C(=O)Nc1nnc(-c2ccc(F)cc2)o1` were 75.4% (active) and 84.5%.
Taken in the same sequence, the figures for `CCOC(=O)CNC(=O)CSc1ncnc2c1nnn2Cc1ccccc1F` were 17.3% (inactive) and 22.5%.
For the compound `CCOC(=O)c1c(NC(=O)c2c(F)c(F)c(F)c(F)c2F)sc(C(=O)OC)c1C`, the inhibition is 99.4% (active) under setting [1] and 97.6% under setting [2].
For `O=C(Nc1nnc(-c2ccc(Cl)cc2)o1)c1ccccc1Br`, the inhibition was 12.4% (active) under setting [1] and 44.2% under setting [2].
Taken in the same sequence, the figures for `OC(COCCC12CC3CC(CC(C3)C1)C2)CN1CCc2ccccc2C1` (configuration not stated) were 1.19% (inactive) and 10.3%.
Consider `Cc1cc(C)c(-n2c(O)c(/C=C3\C=CC=N3)c(=O)[nH]c2=O)c(C)c1`, for which the inhibition by setting is: under setting [1], 97.7% (active); under setting [2], 98.6%.
Regarding `O=C(/C=C/c1cccc([N+](=O)[O-])c1)c1cccs1`, the inhibition is, setting by setting: under setting [1], 94.6% (active); under setting [2], 96.5%.
The matching figures for `Cc1ccc(-c2nnc(SCC#CCOC(=O)c3ccco3)o2)cc1`: 35.7% (active) and 20.4%.
As for `O=C(NCCc1ccc(Cl)cc1)c1ccc(CNc2c(N3CCOCC3)c(=O)c2=O)cc1`, the inhibition was 96% (active) under setting [1] and 88.6% under setting [2].
Taken in the same sequence, the figures for `Cc1cn2c3c(=O)[nH]c(=O)n(C)c3nc2n1CCCNc1ccccc1` were 34.8% (active) and 31.6%.
Taken in the same sequence, the figures for `COC(=O)c1c(-c2ccc(Cl)cc2)csc1NC(=O)c1c(F)c(F)c(F)c(F)c1F` were 91.1% (active) and 87.2%.
On to `O=C(Cn1nc(CNc2ccc(Cl)cc2)[n+]2c1CCCCC2)c1ccc(Br)cc1`, for which the inhibition by setting is: under setting [1], 92.9% (active); under setting [2], 94.4%.
The matching figures for `O=c1nc2c(O)cccn2c2c1c(=O)[nH]c1ccccc12`: -3.23% (inactive) and -27.6%.
The matching figures for `CN(C)c1ccc(Nc2nc(-c3ccccn3)cs2)cc1`: 54.1% (active) and 38.2%.
Taken in the same sequence, the figures for `c1ccc2cc3nc4c(ccc5ccccc54)nc3cc2c1` were 97.7% (active) and 99%.
In the case of `CCCCSc1ccc(NCCC(=O)c2ccco2)cc1`, the inhibition under setting [1] was 29.9% (active) and the inhibition under setting [2] amounted to 60.7%.
Regarding `O=C(CSc1ccc(Cl)cc1)Nc1ccc(Cl)c(C(F)(F)F)c1`, the inhibition under setting [1] was 0.0104% (inactive) and the inhibition under setting [2] is -15.8%.
Taken in the same sequence, the figures for `CCCn1c(CNc2ccccc2O)nc2ccccc21` were 99.4% (active) and 100%.
The matching figures for `Cc1ccc2nc(/C(C#N)=C/c3c[nH]c4ccc(Br)cc34)[nH]c2c1`: 19.3% (inactive) and 22.8%.
For `COC(=O)COc1cccc(NC(=O)c2ccc(Cl)cc2)c1`, the inhibition reads like this: under setting [1], 50% (active); under setting [2], 72.5%.
On to `CCOC(=O)COc1ccc2c(=O)cc(-c3ccccc3)oc2c1`, for which the inhibition runs as follows: under setting [1], 89.6% (active); under setting [2], 95.3%.
Taken in the same sequence, the figures for `NC(=O)c1c(NC(=O)c2c(F)c(F)c(F)c(F)c2F)sc2c1CCC2` were 98.9% (active) and 95.4%.
The matching figures for `O=C(CSc1nnc(-c2ccccc2Br)o1)N1CCc2ccccc2C1`: 24.1% (active) and 31.3%.
For the compound `C/C=C/c1ccc(OCC(=O)OCc2csc(Nc3ccc(C)cc3)n2)c(OC)c1`, the inhibition is, setting by setting: under setting [1], 0.924% (active); under setting [2], 37.2%.
